Screens deposited in PubChem BioAssay by National Center for Advancing Translational Sciences (NCATS).
HTT-AS act: activates huntingtin-antisense promoter activity | HEK293 HTT-AS promoter firefly luciferase reporter, 24 h; response scale: percent change from vehicle, -100% = no light | Potency, µM (doses to about 57.5 µM), for the others: at the top dose activity change, positive = activation, hits mostly activators | 48,000 compounds, 0.24% hits | AID 1508624; note: nearly all actives have a fitted effect of over 55% in size
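Firefly luciferase signal from promoter-reporter HEK293 cells was scaled between vehicle (0%) and zero RLU (-100%). Compounds were tested at final concentrations of up to 57.5 uM over 24 h at 37 degrees C. PTC124 at 50 uM final served as control inhibitor.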
HTT promoter inh: inhibits huntingtin promoter activity. HEK293 HTT promoter firefly luciferase reporter, 24 h. Potency, µM (top dose mostly 57.5 µM), for the others: at the highest dose activity change, negative = inhibition, hits mostly inhibitors. 48,000 compounds, 0.93% hits. AID 1508623; note: nearly all actives have a fitted effect of over 50% in size
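Firefly luciferase readout (Dual-Glo, 10 min RT) after 24 h, 37 °C compound exposure (final up to 57.5 uM) of HEK293 reporter cells cultured 24 h beforehand; PTC124 at 50 uM final as control inhibitor; activity scaled vehicle 0%, zero RLU -100%.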
p53null 32C tox: kills p53 null cells at the permissive temperature | 55,000 compounds, 0.62% hits | Potency, µM (top dose mostly 46.1 µM), inactives show at the top dose activity change, negative = cytotoxicity, usual class: cytotoxic | H1299-neo p53 null cells, ATP luminescence, 24 h, 32C;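 note: 0% = DMSO only and -100% = full killing by 100 µM tamoxifen; nearly all actives have a fitted effect of over 55% in size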
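H1299-neo, 600 cells/well; overnight 37C; cpd up to 46 uM, 24 h at 32C; ATPlite luminescence after 20 min RT; normalized to DMSO (0%) and tamoxifen 100 uM (100% kill); Hill-fit AC50.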
p53null 39C tox: kills p53 null cells at the nonpermissive temperature. Potency, µM (doses to about 46.1 µM), for inactives: top-dose activity, negative = cell killing, actives largely listed as cytotoxic. 55,000 compounds, 0.97% hits. H1299 p53-null (neo) cells, 39C, ATPlite viability, 24 h;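 note: 0% = DMSO only and -100% = full killing by 100 µM tamoxifen; nearly all actives have a fitted effect of over 50% in size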
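Cells seeded at 600/well, 37C overnight. Compound added (up to 46 uM), plates shifted to 39C for 24 hr. ATPlite added, luminescence read after 20 min at room temperature.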
An asterisk follows results filed as active; ? = inconclusive; / = no result shown; [ ] = another dose, or the depositor's remark. The list is not random: actives were taken first. Their share in the collection is about 1.9%. Calls come from the whole dose curve; as a rule, active = well fitted curve in the direction sought with a large enough effect; inconclusive = small, poorly fitted or top-dose-only effect, or another doubt; inactive = no such curve, though single readings can be large; an effect the other way counts as inactive or inconclusive. Potency is the fitted concentration of half-maximal effect.

SMILES	HTT-AS act	HTT promoter inh	p53null 32C tox	p53null 39C tox
CC(C)(C)C(=O)Nc1ccc(-c2nc3ccccc3s2)cc1	?	-91%	0.5µM*	0.63µM*
CC1CCc2onc(C(=O)N3CCN(c4cccc(Cl)c4)CC3)c2C1 (stereo unspecified)	-32%	?	5%	-5%
Cc1ccc(Cl)cc1NC(=O)C1CCN(c2nnc(C)c3c(C)n(-c4ccccc4)nc23)CC1	-1%	0%	?	13µM*
COc1ccc(-c2nc3scc(CCNS(=O)(=O)c4ccc(Oc5ccccc5)cc4)n3n2)cc1	-32%	-30%	9%	4%
COc1ccc(CN2CCc3c(c(=O)n4ncc(C(=O)N5CCN(c6ccccc6OC)CC5)c4n3C)C2)cc1	-88%	1.8µM*	11%	-23%
Cc1ccccc1CN1C(=O)C(O)(CC(=O)c2cccc(Br)c2)c2ccccc21 (stereo unspecified)	-29%	?	?	32µM*
COc1ccc(Cl)cc1NC(=O)C1CCN(c2nnc(C)c3c(C)n(-c4ccccc4)nc23)CC1	0%	-10%	15%	-6%
O=[N+]([O-])c1ccc(Nc2ccccc2-c2ccccc2)c2nonc12	-49%	-16%	/	/
CCCCC(=O)OC1=C(C(=O)c2ccccc2)N(CC)S(=O)(=O)c2ccccc21	-26%	-18%	-6%	?
CN1C(=O)C(C)(C)c2cc(S(=O)(=O)NCc3ccc(C(=O)Nc4ccc(Cl)cc4)cc3)ccc21	-60%	18µM*	2%	-17%
COc1cc2ccccc2cc1C(=O)Nc1cc(-c2nc3ccccc3o2)ccc1C	14%	17%	-10%	-25%
CCN(Cc1ccccc1)S(=O)(=O)c1cc(C(=O)Nc2cc(Cl)cc(Cl)c2)ccc1F	-45%	25µM*	31%	2%
CC#CCn1c(N2CCC[C@@H](N)C2)nc2c1c(=O)n(Cc1nc(C)c3ccccc3n1)c(=O)n2C	-3%	-3%	/	/
OC[C@H]1O[C@@H](OCCc2ccc(O)cc2)[C@H](O)[C@@H](O)[C@H]1O	-21%	-32%	/	/
Cc1cccc(CS(=O)(=O)c2ncc(Cl)c(C(=O)Nc3nnc(C(C)C)s3)n2)c1	-95%	?	39%	13µM*
Cc1cccc(-n2nnc(-c3nc(-c4cccs4)no3)c2N)c1C	0.35µM*	104%	-4%	-13%
O=C(Nc1ccc(F)cc1)c1ncn(-c2ccccc2)n1	?	36%	?	32µM*
N#CC(=C(O)c1ccc(Cl)cc1Cl)c1nc2cc(Cl)ccc2c(=O)[nH]1	-16%	-2%	/	/
CCN1CCN(c2csc3ccc(C)cc3c2=O)CC1	?	49%	-11%	18%
Cc1nnc(N2CCC(C(=O)NCCc3ccccc3Cl)CC2)c2nn(-c3ccccc3)c(C)c12	-37%	?	?	10µM*
CCc1cc(Nc2nccc(-c3c(-c4ccc(OC)c(C(=O)Nc5c(F)cccc5F)c4)nc4ccccn34)n2)c(OC)cc1N1CCC(N2CCN(S(C)(=O)=O)CC2)CC1	0%	1%	/	/
C[C@@H]1[C@H](O)[C@@H](C)C=CC=CC=CC=CC=CC=CC=C[C@H](O[C@@H]2O[C@H](C)[C@H](O)[C@H](N)[C@@H]2O)C[C@@H]2O[C@](O)(C[C@@H](O)C[C@@H](O)[C@H](O)CC[C@@H](O)C[C@@H](O)CC(=O)O[C@H]1C)C[C@H](O)[C@@H]2C(=O)O	-10%	0%	/	/
O=C(C1CC1)N1CC[C@@H](Cn2c(-c3ccc(-c4ccc5occc5c4)cc3)nc3cnccc32)C1	4%	-4%	/	/
COc1ccc(OC)c(C(=O)CC2(O)C(=O)N(Cc3ccccc3C)c3ccccc32)c1 (stereo unspecified)	-30%	?	14%	?
CO[C@H]1C[C@@H]2CC[C@@H](C)[C@@](O)(O2)C(=O)C(=O)N2CCCC[C@@H]2C(=O)O[C@H]([C@H](C)C[C@@H]2CC[C@H](OCCO)[C@H](OC)C2)CC(=O)[C@H](C)C=C(C)[C@@H](O)[C@@H](OC)C(=O)[C@H](C)C[C@H](C)C=CC=CC=C1C	-22%	?	/	/
SMILES	HTT-AS act	HTT promoter inh	p53null 32C tox	p53null 39C tox
CCNC(=O)c1c(NC(=O)c2nc(S(=O)(=O)CC)ncc2Cl)sc2c1CCCC2	-18%	3%	19%	25µM*
C[n+]1cc2c3c(ccc2c2ccc4cc5c(cc4c21)OCO5)OCO3	-93%[25.1 µM]	2.8µM*	/	/
C[C@]12C=CC(=O)C=C1CC[C@@H]1[C@@H]2[C@@H](O)C[C@@]2(C)[C@@H]1CC[C@]2(O)C(=O)CO	-11%	0%	/	/
COc1ccc(-n2nnc(-c3nc(-c4ccccc4C)no3)c2N)cc1Cl	-9%	-6%	5%	16%
CC(=O)Nc1ccc(-c2nnc(SCC(=O)c3ccc([N+](=O)[O-])cc3)o2)cc1	6%	-15%	-14%	12%
CSc1n[nH]c(NCc2ccc(C)cc2)n1	/	/	20µM*	11µM*
Cn1cncc1[C@@](N)(c1ccc(Cl)cc1)c1ccc2c(c1)c(-c1cccc(Cl)c1)cc(=O)n2C	-36%	-29%	/	/
Cc1ccc(-c2nc3ccccn3c2Nc2ccc3c(c2)OCO3)cc1	-2%	-8%	16%	31%
COc1ccc(NC(=O)c2ncn(-c3ccccc3)n2)cc1Cl	?	59%	-15%	-7%
CN1N=C(C(N)=O)CCC1=O	2%	12%	/	/
CC(C(=O)NCc1cccc(Br)c1)n1ncn2cccc2c1=O (stereo unspecified)	-16%	-11%	?	13µM*
CCOc1ccc(-c2cc(CCCC(=O)NCCc3ccc(OC)c(OC)c3)no2)cc1	-81%	?	-21%	-8%
COc1ccccc1Nc1c2c(nc3ccc(NC(=O)c4ccc(OC)c(OC)c4)cc13)CCCC2	-23%	-11%	?	22µM*
COc1ccc(C=CC(=O)Nc2ccccc2C(=O)O)cc1OC	-85%	?	/	/
COc1ccc(CCNC(=O)CCc2c(C)nc3cc(-c4ccc(Cl)cc4)nn3c2C)c(OC)c1	-74%	2µM*	9%	-14%
CCc1cccc(NC(=O)Nc2ccc3c(c2)N(C)C(=O)c2ccccc2S3)c1	-38%	32µM*	7%	0%
COc1ccccc1N=c1scc(-c2ccc(S(=O)(=O)N3CCCC3)cc2)n1C	-78%	3.2µM*	11%	-3%
CC(C)(C)c1ccc(C(=O)Nc2ccc(C(=O)OCc3cc(=O)n4ccsc4n3)cc2)cc1	-43%	?	?	2µM*
COc1ccc2cc(-c3nc(-c4ccc(S(C)=O)cc4)[nH]c3-c3ccncc3)ccc2c1 (stereo unspecified)	-18%	-7%	/	/
Cc1ccc2[nH]cc(C(c3ccccc3)c3ccc(C)s3)c2c1 (stereo unspecified)	-27%	?	11µM*	16µM*
CN1CCN(c2cc(C(=O)Nc3ccc4c(c3)-c3c(c(C(N)=O)nn3-c3ccc(F)cc3)CC4)c(Cl)cn2)CC1	-7%	?	/	/
CCS(=O)(=O)c1ccc(C(=O)N2CCN(c3nc4c(OC)ccc(C)c4s3)CC2)cc1	-37%	?	-8%	0%
Cc1nnc(N2CCC(C(=O)NCc3ccc(F)cc3)CC2)c2nn(-c3ccc(Cl)cc3)c(C)c12	-39%	?	-11%	-12%
Cc1cccc(NC(=O)c2cc(-c3ccc4c(c3)OCCO4)on2)c1	?	-24%	1.3µM*	1.3µM*
CCOc1ccc(NC(=O)c2ncn(-c3ccccc3)n2)cc1	8.9µM*	36%	-17%	-19%
COc1ccc(-c2cc3nc(C)c(CCC(=O)Nc4ccccc4C(C)=O)c(C)n3n2)c(OC)c1	-76%	14µM*	-7%	-24%
